Compound activity as filed in PubChem BioAssay.
SENP6 inh – SENP6 protease inhibition; Q9GZR1; Recombinant SENP6 catalytic domain, aminoluciferin luminescence; 330,000 tested, 1.8% active; inhibition, % at 10 µM;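 active = inhibition above about 50% at the single tested dose, limit read from the data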
Target sequence (Q9GZR1 628-1112 limits assumed): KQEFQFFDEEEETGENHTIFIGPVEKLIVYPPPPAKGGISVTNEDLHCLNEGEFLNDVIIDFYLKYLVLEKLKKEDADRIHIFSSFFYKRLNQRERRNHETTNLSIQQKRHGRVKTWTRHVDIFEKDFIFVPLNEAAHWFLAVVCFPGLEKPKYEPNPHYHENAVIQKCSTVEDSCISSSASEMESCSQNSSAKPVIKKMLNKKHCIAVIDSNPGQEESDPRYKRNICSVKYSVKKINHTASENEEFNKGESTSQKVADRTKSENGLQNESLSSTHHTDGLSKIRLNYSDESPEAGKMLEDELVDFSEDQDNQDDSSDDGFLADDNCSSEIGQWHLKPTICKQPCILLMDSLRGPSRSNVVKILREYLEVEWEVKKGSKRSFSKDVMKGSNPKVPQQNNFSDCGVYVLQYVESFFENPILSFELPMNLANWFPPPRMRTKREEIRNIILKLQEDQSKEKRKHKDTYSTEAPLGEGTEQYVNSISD
SENP7 inh – SENP7 protease inhibition; Q9BQF6; recombinant SENP7, Z-RLRGG-aminoluciferin luminescence, 40 min; inhibition, % at 5 µM; 330,000 tested, 1.5% active; AID 434973;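 active = inhibition above about 50% at the single test dose, limit read from the data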
Platelet DG rel – modulates dense granule release in human platelets. human platelet-rich plasma, SFLLRN dense granule ATP release, luminescence. inhibition, %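 (compounds screened at 7.5 µM in platelet-rich plasma)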. 300,000 tested, 0.22% active;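 active = mean replicate score, as percent of positive control, at or above 50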
SENP8 block-1 – SENP8 protease inhibition | AID 2540 | 330,000 tested, 1.2% active | inhibition, % at 10 µM | purified SENP8, Z-RLRGG-aminoluciferin cleavage, luminescence | Q96LD8; in the data active = inhibition above about 50%
Target sequence (Q96LD8 whole entry, looked up): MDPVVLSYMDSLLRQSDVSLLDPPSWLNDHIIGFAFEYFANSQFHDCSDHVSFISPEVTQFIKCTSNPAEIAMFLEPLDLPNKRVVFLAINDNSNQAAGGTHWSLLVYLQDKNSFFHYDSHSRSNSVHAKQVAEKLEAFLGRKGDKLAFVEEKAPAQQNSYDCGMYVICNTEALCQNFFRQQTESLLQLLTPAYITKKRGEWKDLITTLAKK
SENP8 block-2 – inhibitors of human SENP8 protease | Q96LD8 | recombinant SENP8, Nedd8 substrate fluorescence | inhibition, % at 20 µM | 360,000 tested, 0.64% active; in the data active = inhibition mostly above about 40%, no sharp cut-off; inactive = mostly below about 27%
Of the large screens only hits and unclear results are named; the others gave an inactive call. Shown are actives, neighbours in structure and some others; about 2.4% of the full set was active somewhere.

COc1ccccc1N1CCN(C(=O)C2CCN(S(=O)(=O)c3ccccc3F)CC2)CC1	none (no result: Platelet DG rel)
N/C(=N\OC(=O)COc1ccc(Cl)cc1Cl)c1ccccn1	SENP6 inh 73, SENP7 inh 90, SENP8 block-1 87
COc1ccc(-c2ccc(/C=C3\C(=O)N(c4ccccc4)N=C3c3ccccc3)o2)c([N+](=O)[O-])c1	SENP8 block-2 46.0
Cc1cc(O)c2c(c1O)C(=O)[C@]13C(=C2O)C(=O)[C@@H]2[C@@H](O)[C@H]1[C@@H]1[C@H](O)[C@H]3C(=O)C3=C(O)c4c(O)cc(C)c(O)c4C(=O)[C@]312	SENP8 block-2 19.8 (no result: Platelet DG rel)
COc1ccc(NC(=O)C2CCCN(c3nn4c(=O)cc(C)nc4s3)C2)cc1 (stereo not given)	Platelet DG rel 104
NC(CCCCc1ccccc1)c1cccc2ccccc12 (stereo not given)	Platelet DG rel 50 (no result: SENP8 block-2)
CCOc1cc(/C=C2\N=C(SCC)SC2=O)cc([N+](=O)[O-])c1OC(C)=O	none
COc1ccccc1CCNS(=O)(=O)c1cc2c3c(c1)CCN3C(=O)CC2	none
O=C1CC2c3ccccc3C1C1C(=O)N(CCO)C(=O)C21 (stereo not given)	none
O=C(C=C=Nc1ccccc1)C(=O)N=C=Cc1ccccc1	Platelet DG rel 53
O=C(CSc1nnc(SCc2ccccc2)s1)N/N=C/c1ccc(C(=O)O)cc1	SENP8 block-1 51.2
c1csc(-c2nc3ccccc3s2)c1	SENP6 inh 86, SENP7 inh 80, SENP8 block-1 78
COc1ccc(/C=N/NC(=O)CC(=O)NCc2cccnc2)cc1[N+](=O)[O-]	none
O/N=C/c1ccc(OCc2ccccc2F)c(Cl)c1	SENP6 inh 92, SENP7 inh 75, SENP8 block-1 80
CCC(N=c1cc(-c2ccc(OC)cc2)oc2ccc(C)cc12)C(=O)O (stereo not given)	SENP6 inh 52
CC1(C)SC(=S)N(/N=C/c2ccc(O)cc2)C1N(O)C(=O)Nc1ccc([N+](=O)[O-])cc1 (stereo not given)	none
COc1ccc(C(c2sc3nc(C)nn3c2O)N2CCCCC2)cc1 (stereo not given)	Platelet DG rel 59
O=C(COC(=O)C1CC1)Nc1ccc(N=Nc2ccccc2)cc1	SENP8 block-2 43.4
COc1cc(/C=N/NC(N)=O)ccc1OCC(=O)N1C(C)CCCC1C (stereo not given)	Platelet DG rel 62
O=C(N/N=C/c1ccccc1OCC(=O)N1CCCC1)C(=O)Nc1ccccc1F	SENP6 inh 70, SENP7 inh 61
Cc1cc(C)c(Nc2cc(S(=O)(=O)O)c(N)c3c2C(=O)c2ccccc2C3=O)c(C)c1	SENP8 block-2 48 (no result: SENP6 inh, SENP7 inh, Platelet DG rel, SENP8 block-1)
COc1ccc(S(=O)(=O)N2CCOCC2)cc1NC(=O)Cc1ccc2c(c1)OCCO2	none (no result: Platelet DG rel)
CC1=NN(c2ccc(C(=O)O)cc2)C(=O)/C1=C\c1ccc(OC(=O)c2cccs2)cc1	SENP8 block-2 61
O=[N+]([O-])c1ccc(O)c(/C=N/n2c(CO)nc3ccccc32)c1	none
O=C(NCc1csc(-c2cccs2)n1)c1ccccc1	none (no result: Platelet DG rel)
CN(C)C(/C=C/Nc1ccc(C#N)cc1)=C(C#N)C#N	SENP7 inh 100
CCN(CC)CCN(C(=O)c1ccc2c(c1)CCCC2)c1nc2c(C)cccc2s1	none
COc1ccc(-c2nc(-c3cccs3)no2)cc1	SENP6 inh 99, SENP7 inh 99, SENP8 block-1 96
CC(C)(C)NC(=O)NC(=O)CSc1ccc(S(=O)(=O)N2CCCCC2)cn1	none (no result: Platelet DG rel)
COc1ccc(N2CCN(S(=O)(=O)c3c(C)nc4sccn4c3=O)CC2)cc1	Platelet DG rel 95
COCCN1C(=O)/C(=C/c2ccc(N3CCCC3)cc2)SC1=S	SENP8 block-2 43.7
CCn1ccc(C(=O)Nc2cccc(Cl)c2)n1	none
CC(=O)NC1=C(Nc2ccc(N(C)C)cc2)C(=O)c2ccccc2C1=O	SENP8 block-2 44
CCCN1CCC(NC(=O)C2CC=CCC2C(=O)O)CC1 (stereo not given)	none
C/C(=N\NC(=O)c1ccco1)c1ccc(NC(=O)c2ccccc2)cc1	none
COc1nccnc1NS(=O)(=O)c1ccc(NC(=S)NC(=O)c2ccc(F)cc2)cc1	SENP6 inh 86, SENP7 inh 69, SENP8 block-1 78
Cc1ccc(S(=O)(=O)N2CCCCC2)cc1NC(=O)c1ccc(Cl)nc1	none (no result: Platelet DG rel)
N/C(=N\OC(=O)c1ccc(Cl)cc1Cl)c1cccnc1	SENP7 inh 72, SENP8 block-1 61
O=c1oc2ccccc2cc1-c1ccc(O)cc1O	none
COc1ccccc1-n1cc2ccc([N+](=O)[O-])cc2n1	none
Cc1oc(-c2ccccc2F)nc1CS(=O)(=O)CC(=O)N1CCc2ccccc21	none (no result: Platelet DG rel)
Cc1ccccc1-c1nc(CS(=O)(=O)CC(=O)N2CCc3ccccc32)c(C)o1	Platelet DG rel 58
CC1=NN(c2ccccc2)C(=O)C1N=Nc1ccc(S(N)(=O)=O)cc1 (stereo not given)	SENP8 block-2 52
O=C(/C=C/c1c(Cl)cccc1Cl)Nc1ccncc1	SENP6 inh 60, SENP7 inh 53
COc1ccc(C2(CNC(=O)c3cccs3)CCOCC2)cc1	none
COc1ccccc1C(C#N)N1N=C(C)CC1(C)C (stereo not given)	none
Cn1c(=O)oc2cc(S(=O)(=O)NC3CCN(Cc4ccccc4)CC3)ccc21	Platelet DG rel 52.1
O=C(O)c1ccc(N/N=C/C=C/c2ccccc2)cc1	SENP6 inh 98, SENP7 inh 92, SENP8 block-1 95
CC(C)CNC(=O)c1cc(S(=O)(=O)N2CCOCC2)ccc1N1CCCC1	none
CC1=NN(C(C#N)c2ccccc2O)C(C)(C)C1 (stereo not given)	SENP8 block-2 43
COc1cc(/C=C2\C(=O)N(CCC#N)N=C2C)c(Br)cc1OC(C)C	SENP8 block-2 46
CC(NC(=O)[C@H](C)N1C(=O)N2CCc3c([nH]c4ccccc34)[C@@]2(C)C1=O)c1ccccc1 (stereo not given in full)	none
COc1ccc(CSC2=C(C#N)C(=O)NC3(CCCCC3)S2)cc1	none (no result: SENP6 inh, SENP7 inh, Platelet DG rel, SENP8 block-1)
COc1cccc(-c2nc(N3CCCCC3C)c3ccccc3n2)c1O (stereo not given)	SENP8 block-2 47
CSc1ccccc1C(=O)Nc1ccc2c(c1)OCCO2	none
CC(NC(=O)C1CCC(CNS(=O)(=O)c2ccccc2)CC1)c1ccccc1 (stereo not given)	none
O=C(Nc1ncc([N+](=O)[O-])s1)c1ccc2c(c1)OCO2	SENP6 inh 96, SENP7 inh 102, Platelet DG rel 80, SENP8 block-1 97
Cc1cccc(-n2ncc3c2CCCC3NC(=O)CCN2Cc3ccccc3C2=O)c1C (stereo not given)	none
CC(=O)Nc1ccc(-c2ccnc3c2CC(C(=O)NCC2CCOCC2)O3)cc1 (stereo not given)	none (no result: SENP6 inh, SENP7 inh, Platelet DG rel, SENP8 block-1)
COc1ccc(OC)c2c1C(=O)C(Cl)=C(Cl)C2=O	Platelet DG rel 66
Oc1c(C=Nc2cccc3cccnc23)sc2ccccc12	SENP6 inh 92, SENP7 inh 74, SENP8 block-1 87 (no result: SENP8 block-2)
CC1CCN(C(=O)c2ccc3c(c2)C(=O)c2ccccc2-3)CC1	none (no result: SENP6 inh, SENP7 inh, Platelet DG rel, SENP8 block-1)
N/C(=N\OC(=O)c1cc(Cl)ccc1Cl)c1ccccn1	SENP6 inh 51, SENP7 inh 76, SENP8 block-1 65
COc1cc(C(c2c(C)[nH][nH]c2=O)c2c(C)[nH][nH]c2=O)ccc1OC(=O)c1cccc([N+](=O)[O-])c1	SENP8 block-2 42 (no result: Platelet DG rel)
N#C/C(=N\Nc1ccc(Cl)cc1)C(N)=S	SENP8 block-2 46.5
CC(C)(C)C(=O)Nc1scc(-c2ccc(-c3ccccc3)cc2)c1C(=O)O	none
CC(=O)Nc1cc(=O)c2cccnc2[nH]1	none (no result: SENP6 inh, SENP7 inh, Platelet DG rel, SENP8 block-1)
Cc1cc(NC(=O)Cn2nc(C)c([N+](=O)[O-])c2C)no1	Platelet DG rel inconclusive
NC(=NCCc1c[nH]c2ccccc12)NC(=O)c1ccc(F)cc1	none
